Compound activity as filed in PubChem.
TcdB inh: TcdB glycohydrolase inhibitors, primary screen, biochemical, single point, plate reader | Toxin B (Clostridioides difficile), P18177 | TcdB glycohydrolase enzymatic assay | inhibition, % at 9.99 µM | 350,000 tested, 0.24% active | AID 652162, 2013; in the data active = inhibition above about 10%
PrP UTR inh: inhibition of PrP 5' UTR reporter expression | AID 488862, 2010 | 340,000 tested, 0.35% active | inhibition, % (concentration not given with the values) | cell-based PrP 5' UTR mRNA reporter, plate reader; in the data active = inhibition above about 52%
BioA inh-1: M. tuberculosis BioA enzyme inhibitors, primary screen, biochemical, plate reader, single point, HTS. 360,000 tested, 0.096% active. AID 602481, 2012. purified M. tuberculosis BioA enzyme. 7,8-diaminopelargonic acid synthase BioA (Mycobacterium tuberculosis). inhibition, % at 9.99 µM; in the data active = inhibition above about 40%; inconclusive = no clear call, values can overlap the other calls
Yp Topo-I inh: Yersinia pestis topoisomerase I inhibitors, primary screen, biochemical, cleavage product accumulation, plate reader, single point | DNA topoisomerase I (Yersinia pestis CO92) | Y. pestis Topo-I cleavage product accumulation | activity, % at 10 µM | 360,000 tested, 0.064% active | AID 504884, 2011; in the data active = activity above about 50%, passing the limit was not always enough; inconclusive = no clear call, values can overlap the other calls
BioA inh-2: Mtb BioA enzyme inhibitors, dose response, biochemical, plate reader, cherry-pick samples, set 03; shares compounds with BioA inh-1; purified BioA enzyme; max activity, %; 310 tested, under 10 active; AID 651679, 2012;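 also: top concentration of the dilution series was 10 µM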
HepG2 cytotox: cytotoxicity in HepG2 cells, dose response, cytotoxicity control, cell-based, plate reader, cherry-pick, two tests | shares compounds with BioA inh-1 | 310 tested, under 10 active | max activity, %
NIH3T3 tox 5: cytotoxicity in NIH3T3 fibroblasts, dose response, cytotoxicity control, cell-based, plate reader, cherry-pick, two tests | 310 tested, under 10 active | shares compounds with BioA inh-1 | activity change, negative = cytotoxicity, % at 26 µM
Each line names hits and unclear results; the compound was inactive in the other large screens (follow-up assays come after a bar, where shown). Rows were chosen to be rich in hits. Some 0.53% of all compounds tested hit in one or more screens of this group. Unless noted, no rule for the calls is given here.

Fc1ccc2[nH]c3c(NCCN4CCOCC4)ncnc3c2c1	BioA inh-1 54.3 (no result: TcdB inh) | BioA inh-2 inactive | HepG2 cytotox inconclusive | NIH3T3 tox 5 inconclusive
COc1ccc(-c2ccc3c(c2)C2CC3CCN2)cc1 (configuration not stated)	BioA inh-1 85.8 | BioA inh-2 inactive | HepG2 cytotox inactive | NIH3T3 tox 5 inactive
CCCCN1C(=O)c2ccc(C(=O)Nc3cccnc3)cc2C1=O	BioA inh-1 81.7 (no result: TcdB inh) | BioA inh-2 inactive | HepG2 cytotox inactive | NIH3T3 tox 5 inactive
COCC(=O)Nc1ccc2c(c1)C(=O)N(C)C[C@@H](OC)[C@H](C)CN(C(=O)CC1CC1)[C@@H](C)CO2	none (no result: PrP UTR inh, Yp Topo-I inh)
O=C(Nc1ccc2snnc2c1)N1CCOCC1	BioA inh-1 65.1 (no result: TcdB inh) | BioA inh-2 inactive | HepG2 cytotox inactive | NIH3T3 tox 5 inactive
O=C(NCc1ccccc1Cl)[C@@H]1[C@@H](CO)[C@@H]2Cn3c(cccc3=O)[C@@H]2N1C(=O)C1CCCC1	none (no result: PrP UTR inh, Yp Topo-I inh)
c1ccc(-n2nnnc2SCc2ccccn2)cc1	none (no result: TcdB inh)
Cc1nc(-c2cccnc2)sc1C(=O)Nc1cccc(C(F)(F)F)c1	BioA inh-1 50.5 (no result: TcdB inh) | BioA inh-2 inactive | HepG2 cytotox inconclusive | NIH3T3 tox 5 inactive
CN1c2ccc(-c3cccc(F)c3)cc2[C@H]2[C@H](CCN2C(=O)c2ccc3c(c2)OCO3)[C@H]1CO	BioA inh-1 98.7 (no result: PrP UTR inh, Yp Topo-I inh) | BioA inh-2 inactive | HepG2 cytotox inactive | NIH3T3 tox 5 inactive
CCc1nn(CCCC(=O)N(C)Cc2ccccc2)c(=O)c2cc3occc3n12	BioA inh-1 49.8 | BioA inh-2 inactive | HepG2 cytotox inactive | NIH3T3 tox 5 inactive
CCOCCCNC(=O)CSc1nc2nc(C)c(Cc3ccccc3)c(C)n2n1	BioA inh-1 76.1 | BioA inh-2 inactive | HepG2 cytotox inactive | NIH3T3 tox 5 inactive
O=C(C1CCOCC1)N1CC[C@@H]2[C@H]1c1cc(-c3ccc(F)cc3)ccc1N[C@@H]2CO	none (no result: PrP UTR inh, Yp Topo-I inh)
COc1ccc(C(=O)Nc2cccnc2)cc1OC	BioA inh-1 56.7 (no result: TcdB inh) | BioA inh-2 inactive | HepG2 cytotox inactive | NIH3T3 tox 5 inactive
COc1ccc(NC(=O)c2ccc(S(=O)(=O)N(C)C)cc2)cc1OC	BioA inh-1 43.3 (no result: TcdB inh) | BioA inh-2 inactive | HepG2 cytotox inactive | NIH3T3 tox 5 inactive
O=C(Nc1ccc2snnc2c1)N1CCN(c2ccccc2)CC1	BioA inh-1 74.6 (no result: TcdB inh) | BioA inh-2 inactive | HepG2 cytotox inactive | NIH3T3 tox 5 inactive
COC(=O)c1cn(NC(=O)c2ccc([N+](=O)[O-])c(C)c2)c(=O)c2ccccc12	none (no result: BioA inh-1)
COc1ccc(NC(=O)N(C)C[C@H]2Oc3c(NC(=O)Nc4ccc(F)cc4)cccc3C(=O)N([C@H](C)CO)C[C@@H]2C)cc1	none (no result: PrP UTR inh, Yp Topo-I inh)
O=C(C[C@@H]1CC[C@@H](NS(=O)(=O)c2ccc(F)cc2)[C@H](CO)O1)NCCN1CCCCC1	none (no result: TcdB inh, PrP UTR inh, Yp Topo-I inh)
Cc1cc(C)c2c(=O)[nH]c(SCc3ccccc3)nc2n1	none (no result: BioA inh-1)
Cc1ccccc1NS(=O)(=O)c1ccc(C(=O)N2CCCCCCC2)cc1	none
COc1cc2c(cc1NC(=O)c1cccnc1)CCCC2	BioA inh-1 55.9 (no result: TcdB inh) | BioA inh-2 inactive | HepG2 cytotox inactive | NIH3T3 tox 5 inactive
Cc1nc2nc(SCC(=O)NCCCN3CCOCC3)nn2c(C)c1Cc1ccccc1	BioA inh-1 46.8 | BioA inh-2 inactive | HepG2 cytotox inactive | NIH3T3 tox 5 inactive
CN1c2ccc(-c3cccc(F)c3)cc2[C@H]2[C@H](CCN2C(=O)C2CCOCC2)[C@H]1CO	BioA inh-1 75.7 (no result: PrP UTR inh, Yp Topo-I inh) | BioA inh-2 inactive | HepG2 cytotox inactive | NIH3T3 tox 5 inactive
COc1ccccc1-c1cc(C(F)(F)F)nc(S(=O)(=O)CCCC(=O)O)n1	BioA inh-1 60.4 (no result: TcdB inh) | BioA inh-2 inactive | HepG2 cytotox inactive | NIH3T3 tox 5 inactive
CCCC(=O)Nc1ccc2c(c1)OC[C@@H](C)N(Cc1ccccn1)C[C@@H](C)[C@@H](OC)CN(C)C2=O	none (no result: PrP UTR inh, Yp Topo-I inh)
O=C(C[C@@H]1C=C[C@@H](NC(=O)c2ccncc2)[C@@H](CO)O1)Nc1ccccc1	none (no result: PrP UTR inh, BioA inh-1, Yp Topo-I inh)
COc1ccc(C(=O)Nc2ccc(Cn3ccnc3)cc2)cc1OC	BioA inh-1 44.2 | BioA inh-2 inactive | HepG2 cytotox inactive | NIH3T3 tox 5 inactive
COc1cc(C(=O)N2Cc3cc4ccccc4nc3C2C)cc(OC)c1OC (configuration not stated)	BioA inh-1 68.7 (no result: PrP UTR inh) | BioA inh-2 inactive | HepG2 cytotox inactive | NIH3T3 tox 5 inactive
C[C@H]1CCCCO[C@H](CN(C)C(=O)Nc2ccccc2)[C@@H](C)CN([C@@H](C)CO)C(=O)c2cc(NS(=O)(=O)c3cccs3)ccc2O1	none (no result: PrP UTR inh, Yp Topo-I inh)
Cn1nnc2cc(C(=O)Nc3cccnc3)ccc21	BioA inh-1 54.9 (no result: TcdB inh) | BioA inh-2 inactive | HepG2 cytotox inactive | NIH3T3 tox 5 inactive
COC(=O)c1c(C(=O)OC)c(-c2cccc(F)c2)n2c1CS(=O)C2 (configuration not stated)	BioA inh-1 98.0 | BioA inh-2 inactive | HepG2 cytotox inactive | NIH3T3 tox 5 inactive
CCSc1nnc(NC(=O)C2CCCCC2C(=O)O)s1 (configuration not stated)	none (no result: TcdB inh, BioA inh-1)
CCC(=O)N1[C@H](C(=O)NC2CCC2)[C@@H](CO)[C@@H]2Cn3c(ccc(-c4ccc(F)cc4)c3=O)[C@@H]21	none (no result: PrP UTR inh, Yp Topo-I inh)
CN1c2ccc(-c3cccc(F)c3)cc2[C@H]2[C@H](CCN2C(=O)c2ccncc2)[C@H]1CO	BioA inh-1 95.0 (no result: TcdB inh, PrP UTR inh, Yp Topo-I inh) | BioA inh-2 inactive | HepG2 cytotox inactive | NIH3T3 tox 5 inactive
CCc1c(C(=O)NCCc2ccc(OC)c(OC)c2)[nH]c(C)c1C(C)=O	BioA inh-1 59.7 (no result: TcdB inh) | BioA inh-2 inactive | HepG2 cytotox inactive | NIH3T3 tox 5 inactive
COc1ccc(-n2c(C)cc(C(=O)Cn3nc(C(=O)O)c4ccccc4c3=O)c2C)cc1	none (no result: TcdB inh, BioA inh-1)
CN(C(=O)c1cc(COc2c(F)cccc2F)on1)C1CCOC1 (configuration not stated)	none
CC(=O)OCC(=O)[C@@]1(OC(C)=O)[C@@H](C)C[C@H]2[C@@H]3C[C@H](F)C4=CC(=O)C=C[C@]4(C)[C@@]3(F)[C@@H](O)C[C@@]21C	BioA inh-1 51.0 | BioA inh-2 inactive | HepG2 cytotox inactive | NIH3T3 tox 5 inactive
O=C(N[C@H]1CC[C@@H](CCn2cc(C3(O)CCCC3)nn2)O[C@H]1CO)C1CCC1	none (no result: PrP UTR inh, Yp Topo-I inh)
Cc1cc(C)c(Nc2n[nH]c(=S)s2)cc1C	none (no result: PrP UTR inh)
O=[N+]([O-])c1ccc(C[n+]2c(-c3ccccc3)cc(-c3ccccc3)cc2-c2ccccc2)cc1	BioA inh-1 58.6 | BioA inh-2 inactive | HepG2 cytotox inactive | NIH3T3 tox 5 inactive
CN1CCN(c2ncnc3c2[nH]c2ccc(F)cc23)CC1	BioA inh-1 70.3 (no result: TcdB inh) | BioA inh-2 inactive | HepG2 cytotox inactive | NIH3T3 tox 5 inactive
